Pol iota inh = blocks human DNA polymerase iota activity. Q9UNA4. Pol iota fluorescent replication assay, 10 min. Potency, µM (series often up to 115 µM), without a hit: at the top dose activity, negative = inhibition, most hits filed as inhibitors. hit rate 1% among 390,000. AID 588590
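Pol iota at 10 nM preincubated 15 min with compounds at room temperature; reaction started with fluorescent substrate, 50 nM final. Fluorescence read kinetically at 0 and 10 min; buffer-only wells as negative control.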
PGK inhibitor = inhibitors of T. brucei phosphoglycerate kinase. PGK/GAPDH coupled, Kinase-Glo luminescence, 60 min. Potency, µM (titrated, usually from 57.5 µM), inactives show at the highest dose activity change, negative = inhibition, actives largely listed as inhibitors. hit rate 0.043% among 380,000. AID 602233; note: % is set by controls: 0 for no effect and ±100 for the full control effect; nearly all actives have a fitted effect of over 60% in size
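Luminescent ATP detection (Kinase-Glo Plus) follows a 60-minute room-temperature incubation, with wells lacking PGK as controls. Buffer: 100 mM TEA (pH 7.6), 5 mM MgCl2, 0.01% Tween-20. Coupling enzyme GAPDH (100 nM final) supplies unstable 1,3-BPG in-well.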
Pol beta inh = blocks human DNA polymerase beta activity | hit rate 1.3% among 340,000 | AID 485314 | P06746 | Pol beta primer extension/strand displacement, fluorescence kinetic | Potency, µM (highest dose often 114 µM), for inactives: at the highest dose activity change, negative = inhibition, hits mostly inhibitors; note: % is set by controls: 0 for no effect and ±100 for the full control effect
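Reaction started by 50 nM substrate onto compound-treated Pol beta (10 nM, 15 min preincubation, room temperature); plates read at 0 min and 10 min. Normalized concentration-effect data fitted by four-parameter Hill equation.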
POLK inh = blocks human DNA polymerase kappa activity; purified Pol kappa, fluorescent DNA synthesis assay, 10 min; Q9UBT6; hit rate 0.53% among 400,000; Potency, µM (series often up to 107 µM), for the others: top-dose activity, negative = inhibition, most hits filed as inhibitors; note: % is set by controls: 0 for no effect and ±100 for the full control effect
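Enzyme at 10 nM met test compounds for 15 min at room temperature. Substrate addition (50 nM final) began the reaction, which was monitored by fluorescence at 0 and 10 min.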
POLH inh = blocks human DNA polymerase eta activity. Q9Y253. recombinant Pol eta, fluorescent DNA replication assay. Potency, µM (titrated, usually from 114 µM), without a hit: at the highest dose activity change, negative = inhibition, hits mostly inhibitors. hit rate 1.2% among 390,000. AID 588591; note: % is set by controls: 0 for no effect and ±100 for the full control effect
Target sequence (Q9Y253 whole entry, looked up): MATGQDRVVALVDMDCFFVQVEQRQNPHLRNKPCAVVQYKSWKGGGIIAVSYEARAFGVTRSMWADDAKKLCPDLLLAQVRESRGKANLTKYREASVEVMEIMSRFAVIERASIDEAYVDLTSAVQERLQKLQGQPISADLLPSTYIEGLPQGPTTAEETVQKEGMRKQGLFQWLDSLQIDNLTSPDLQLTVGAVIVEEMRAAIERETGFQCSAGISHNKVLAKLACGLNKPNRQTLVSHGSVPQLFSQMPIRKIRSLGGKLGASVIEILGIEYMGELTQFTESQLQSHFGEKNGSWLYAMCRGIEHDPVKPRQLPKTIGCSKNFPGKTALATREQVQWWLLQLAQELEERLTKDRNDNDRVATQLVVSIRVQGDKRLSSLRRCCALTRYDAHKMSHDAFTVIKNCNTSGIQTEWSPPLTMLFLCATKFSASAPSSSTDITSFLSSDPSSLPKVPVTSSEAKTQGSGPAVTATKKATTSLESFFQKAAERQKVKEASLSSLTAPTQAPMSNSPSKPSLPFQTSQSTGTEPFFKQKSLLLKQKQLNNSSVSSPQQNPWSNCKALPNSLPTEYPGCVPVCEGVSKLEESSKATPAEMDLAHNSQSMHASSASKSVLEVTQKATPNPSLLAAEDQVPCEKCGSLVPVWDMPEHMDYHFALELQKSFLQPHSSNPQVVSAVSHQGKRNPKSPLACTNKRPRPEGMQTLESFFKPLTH
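Pol eta (10 nM) was preincubated with compounds for 15 min at room temperature, after which fluorescent replication substrate (50 nM final) was added to start the reaction. Fluorescence was read kinetically at 0 and 10 min.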
FEN1 inhibitor = blocks human flap endonuclease 1 | hit rate 0.35% among 390,000 | Recombinant FEN1 flap cleavage, fluorescence, 15 min | P39748 | AID 588795 | Potency, µM (top dose mostly 114 µM), inactives show at the highest dose activity change, negative = inhibition, most hits filed as inhibitors; note: % is set by controls: 0 for no effect and ±100 for the full control effect; nearly all actives have a fitted effect of over 65% in size
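Read-out was taken twice, immediately and after 15 min, following addition of 50 nM substrate to 10 nM FEN1 that had sat with test compound for 15 min at room temperature. Curves came from a four-parameter Hill model.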
The depositor's hits bear a star; i = inactive; ? = inconclusive; / = not tested or not shown; ! = not confirmed by another sample; [ ] = dose if it differs, or a comment. In the library only some 2.4% were active in any assay of this set; here they are far more common. Calls come from the whole dose curve; as a rule, active = well fitted curve in the direction sought with a large enough effect; inconclusive = small, poorly fitted or top-dose-only effect, or another doubt; inactive = no such curve, though single readings can be large; an effect the other way counts as inactive or inconclusive. Potency is the fitted concentration of half-maximal effect.

SMILES | Pol iota inh | PGK inhibitor | Pol beta inh | POLK inh | POLH inh | FEN1 inhibitor
Cc1ccc(C(=O)Sc2cccccc2=O)cc1 | ? | 0% | 40µM* | -17% | -14% | 1%
Cc1[nH]n(-c2ccccc2)c(=O)c1C(C[N+](=O)[O-])c1ccc(F)cc1 (configuration not stated) | 2.2µM* | -7% | 0% | -6% | -20% | -19%
O=[N+]([O-])c1cc([N+](=O)[O-])c2nonc2c1Nc1ccc(O)cc1 | 2.5µM* | -8% | 14% | -24% | 10% | ?
Cc1ccc2c(nc3s/c(=C/c4cccs4)c(=O)n32)c1C | ? | -4% | 32µM* | ? | 20µM* | 0%
CCc1ccc(NC(=O)CSc2nc(NS(=O)(=O)c3ccccc3)cc(=O)[nH]2)cc1 | 29% | -1% | 20µM* | -7% | -21% | 6%
COc1cc(NC(=O)COc2ccccc2[N+](=O)[O-])ccc1NC(=O)c1cccs1 | ? | i | ? | -4% | ? | -6%
Cc1ccc(/C=C(\CCC(=O)O)c2nc3ccccc3s2)cc1[N+](=O)[O-] | 4% | -7% | 3% | -15% | -11% | -11%
COc1ccc2cc3c(N)nn(C(=O)c4ccc(OC)c(OC)c4)c3nc2c1 | -3% | -2% | 16µM* | -7% | ? | -2%
Cc1cccc(-n2c(SCC(=O)Nc3ccccc3C)nc3c(oc4ccccc43)c2=O)c1 | 36% | i | 12% | 11% | -9% | 0%
COc1ccc(CCNc2nc(SCc3ccc(Cl)cc3)nc3ccccc23)cc1OC | 13% | 11% | 28% | 0%[60.1 µM] | -22% | -17%
CC[C@@H](C(=O)[C@@H](C)[C@@H](O)[C@H](C)CCc1ccc(C)c(O)c1C(=O)O)[C@H]1O[C@](CC)([C@H]2CC[C@](O)(CC)[C@H](C)O2)C[C@@H]1C | ? | -7% | 22µM* | -17% | -27% | -17%
Cc1ccccc1Nc1nnc(SCC(=O)NC(=O)NCc2ccco2)s1 | 22µM* | -11% | ? | ? | ? | ?
CCC(C)COC(c1ccccc1)(c1ccccc1)C(Oc1nc(C)cc(C)n1)C(=O)O (configuration not stated) | 79µM* | -3% | 0% | -16% | 9% | 10%
Cc1[nH]c2ccccc2c1N=Nc1ccccc1C(=O)O | ? | -13% | 32µM* | ? | 35µM* | ?
O=c1c(-c2cc(F)cc(F)c2)nc2cnc(N3CCNCC3)nc2n1Cc1cccs1 | / | / | / | 28µM* | / | /
CC[n+]1c(/C=C2\Sc3ccccc3N2C)ccc2cccc(C)c21 | ? | -5% | 28µM* | -37% | ? | 13µM*
COc1ccccc1CNC(=O)C1CCN(S(=O)(=O)c2ccc3c(c2)CCCN3C(C)=O)CC1 | 8% | -7% | -2% | -7%[60.1 µM] | -23% | -5%
O=C(O)c1ccc(Nc2cc(Cl)c3nonc3c2[N+](=O)[O-])cc1 | 8.9µM* | 5% | -19% | -10% | -8% | ?
CCOC(=O)c1cccc(Nc2ccc3cc(S(=O)(=O)N4CCCCC4)ccc3n2)c1 | 10% | 7% | -3% | -10% | -19% | 4%
O=C(COC(=O)CCC(=O)c1cccs1)Nc1ncc(Cl)cc1Cl | 6% | i | 4% | -2% | -8% | 25%
O=C(Nc1nc2c(F)cc(F)cc2s1)c1ccc(S(=O)(=O)N2CCc3ccccc32)cc1 | ? | 1% | 32µM* | -11%[60.1 µM] | -11% | 10%
COc1ccc(NC(=O)Cn2cnc3ccc(S(=O)(=O)N4CCC(C)CC4)cc3c2=O)cc1Cl | 4% | i | ? | 6% | 1% | 10%
CN(CC(=O)Nc1ccccc1C(F)(F)F)C(=O)CCc1nc2sc3c(c2c(=O)[nH]1)CCCC3 | ? | 6% | ? | -9% | 45µM* | -8%
Cc1c(C(=O)N(Cc2ccccc2F)C2CCS(=O)(=O)C2)oc2ccc(F)cc12 (configuration not stated) | 15% | i | 22% | 13% | -18% | 6%
O=C(Cc1ccc(NC(=O)N2CCCCc3ccccc32)cc1)Nc1ccccc1Br | -6% | i | -15% | -2% | -14% | -4%
SMILES | Pol iota inh | PGK inhibitor | Pol beta inh | POLK inh | POLH inh | FEN1 inhibitor
O=C(N/N=C/c1cccnc1)c1cc(-c2ccccc2OCc2ccccc2)n[nH]1 | 51% | i | 79µM* | -31% | 2% | -3%
CC(=O)c1cccc(NC(=O)c2sc3nc4c(cc3c2N)CCCC4)c1 | -5% | -7% | ? | 9% | 79µM* | 5%
C=CCOC(=O)c1[nH]c2c(c1C)C(=O)CC(c1ccco1)C2 (configuration not stated) | ? | -17% | 13µM* | ? | 25µM* | -22%
COc1cc(OC)c2c(C)c(CC(=O)NCc3ccccc3OC)c(=O)oc2c1 | 3% | ? | -11% | -5% | 28µM* | 2%
COc1cc2nc(N3CCN(C)CC3)nc(NC3CC3)c2cc1OC | 20% | / | / | -3% | / | -20%
COc1ccccc1NC(=O)Cn1cc(S(=O)(=O)Cc2ccccc2)c2ccccc21 | -15% | -5% | ? | -23% | 79µM* | 9%
O=C(NCc1ccccc1Cl)c1ccc(NC(=O)N2CCSc3ccccc32)cc1 | 3% | -10% | 0% | -6% | 3% | -5%
CCc1ccc(-n2nc3cc(C)c(NC(=O)c4cc(Cl)ccc4OC)cc3n2)cc1 | 21% | -6% | 2% | 3% | -19% | 0%
Cc1c(-c2ccc(Br)cc2)nc2ccccn12 | 0% | -5% | 2%[57.1 µM] | -5% | -14% | -11%
CC(Nc1oc(-c2ccc(COc3ccccc3)o2)nc1C#N)c1ccccc1 (configuration not stated) | 52% | i | ? | -27% | -5% | 1%
COc1ccccc1NS(=O)(=O)c1cccc(C(=O)N/N=C/c2ccc(OCC(=O)O)cc2)c1 | -3% | 5% | -27% | 2% | -15% | -4%
O=Nc1c2cc(-c3ccccc3)[nH]nc-2c2ccccc12 | -6% | ? | 40µM* | -6% | -8% | -19%
CCOC(=O)C1=C(C)N=c2s/c(=C\c3ccc(OCC(=O)O)cc3)c(=O)n2C1c1ccccc1OC (configuration not stated) | 17% | -6% | 13% | -6% | 40µM* | 79µM*
Cc1[nH]c2ccc(C(=O)O)cc2c1C | ? | / | 7% | -6% | -5% | 9%
O=C(N/N=C/c1cccc([N+](=O)[O-])c1)c1cc(-c2ccccc2)nc2ccccc12 | -1% | 0% | 11% | -1% | -7% | -16%
COc1ccc(-c2nc3ccccc3c(=O)n2N)cc1 | 20% | -4% | 56µM* | -12% | 9% | -5%

Assay outcomes from PubChem.
